Shown are actives, neighbours in structure and some others; about 5.2% of the full set was active somewhere.
VDR inh: vitamin D3 receptor (human) inhibition. P11473. VDR-SRC2-3 peptide fluorescence polarization, 2 h. Potency, µM, for inactives: max response, negative = inhibition, most hits filed as inhibitors. 400,000 tested, 0.93% active. AID 504847
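Compounds are added to VDR with labelled SRC2-3 coactivator peptide and held 2 h at room temperature. Inhibition of the VDR–peptide interaction is then read as a change in fluorescence polarization.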
rTrxR1 inhibitor: rat TrxR1 inhibition | O89049 | recombinant rTrxR1, NADPH fluorescence consumption, selenite substrate | 390,000 tested, 1% active | Potency, µM (top dose mostly 114 µM), for inactives: at the highest dose activity change, negative = inhibition, most hits filed as inhibitors | AID 588453; also: nearly all actives have a fitted effect of over 65% in size
Target sequence (O89049 whole entry, looked up): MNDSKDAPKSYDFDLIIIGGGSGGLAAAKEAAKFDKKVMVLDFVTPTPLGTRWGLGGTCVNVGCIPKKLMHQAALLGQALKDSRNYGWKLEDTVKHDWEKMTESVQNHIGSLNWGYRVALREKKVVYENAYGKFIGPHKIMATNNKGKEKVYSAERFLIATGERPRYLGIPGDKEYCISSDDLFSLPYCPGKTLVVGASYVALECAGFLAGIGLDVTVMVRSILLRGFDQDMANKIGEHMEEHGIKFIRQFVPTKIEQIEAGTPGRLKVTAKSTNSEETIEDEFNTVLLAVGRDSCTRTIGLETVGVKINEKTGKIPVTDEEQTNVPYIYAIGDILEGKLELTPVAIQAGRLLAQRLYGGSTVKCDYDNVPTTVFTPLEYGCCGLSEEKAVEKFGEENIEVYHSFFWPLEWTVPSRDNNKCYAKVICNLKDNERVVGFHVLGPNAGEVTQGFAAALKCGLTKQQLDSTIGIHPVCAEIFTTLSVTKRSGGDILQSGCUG
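Rat TrxR1 (90 nM in the dispensed reagent) was pre-reduced with 400 uM NADPH for 5 min at room temperature, then incubated with compound for 15 min. After 400 uM selenite was added, NADPH fluorescence (Ex 340/Em 450 nm) was followed for 8 min.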
IDH1 R132H inh: inhibitors of human mutant IDH1 R132H; IDH1-R132H enzyme, NADPH consumption, diaphorase/resazurin fluorescence; O75874; Potency, µM (doses to about 76.6 µM), inactives show top-dose activity change, negative = inhibition, usual class: inhibitors; 390,000 tested, 0.093% active; also: nearly all actives have a fitted effect of over 65% in size
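IDH1-R132H (0.5 ug/mL dispensed) in pH 7.5 Tris buffer was preincubated 30 min with compound, then given a substrate mix of 0.016 mM NADPH and 2 mM alpha-KG for 80 min at room temperature; remaining NADPH was read by diaphorase/resazurin fluorescence.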
Sfp inh: Sfp phosphopantetheinyl transferase inhibition; AID 1490; Biochemical Sfp PPTase activity, qHTS; 310,000 tested, 3.5% active; Potency, µM, for inactives: largest response in the series, negative = inhibition, usual class: inhibitors; Q9F4F7;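 also: the enzyme is Sfp with the accession as filed and its product quenches rhodamine fluorescence; 0% = enzyme reaction without inhibitor and -100% = no enzyme wells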
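After 15 min at room temperature with compound, 15 nM Sfp received 5 uM rhodamine-CoA plus 12.5 uM BHQ-2-ybbR (50 mM Hepes pH 7.6, 10 mM MgCl2). Rate came from the fluorescence difference over 30 min, ex 525/em 598 nm.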
PLK1 PBD block: PLK1 (human) polo-box domain binding inhibition. P53350. Plk1 PBD binding of FITC phosphopeptide, fluorescence polarization. Potency, µM, for the others: max response, negative = inhibition, actives largely listed as inhibitors. 360,000 tested, 2.8% active; also: series mostly up to about 57 µM; nearly all actives have a fitted effect of over 65% in size
TrxR1 substrate: rat thioredoxin reductase 1 substrate activity | O89049 | purified TrxR1 substrate turnover, NADPH consumption readout | Potency, µM (titrated, usually from 114 µM), for inactives: at the top dose activity change, negative = substrate turnover | 390,000 tested, 0.01% active | AID 588456; also: nearly all actives have a fitted effect of over 50% in size
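Rat TrxR1, dispensed at 90 nM, was prereduced with 400 uM NADPH (final) for 5 min at ~22 deg C, then incubated with compound 15 min before 400 uM selenite. A first-read NADPH fluorescence drop versus no-compound background flagged substrates.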
* marks the source's active call; other numbers are inactive results; ? = inconclusive; . = no result shown; [ ] = dose if it differs, or a comment. Calls follow the shape of the dose curve; as a rule, active = well fitted curve in the direction sought with a large enough effect; inconclusive = small, poorly fitted or top-dose-only effect, or another doubt; inactive = no such curve, though single readings can be large; an effect the other way counts as inactive or inconclusive. Unless noted, % is scaled to controls: 0 for no effect and ±100 for the full control effect; potency is read from the fitted curve at half-maximal effect.

SMILES | VDR inh | rTrxR1 inhibitor | IDH1 R132H inh | Sfp inh | PLK1 PBD block | TrxR1 substrate
Cc1cccc(N2C(S)=C(C#N)C(=O)NC2c2cccs2)c1 (stereo not drawn) | 50µM* | -10% | -1% | 32µM* | ? | -1%
CSc1ncccc1C(=O)OCC(=O)c1ccccc1Br | -14% | 35%[57.1 µM] | 4% | 1% | -9% | 6%[57.1 µM]
Clc1ccc(CSc2nc3ncccc3[nH]2)cc1 | -6% | 9% | 2% | . | . | -2%
COc1cc(C2NC(=O)c3ccccc3O2)cc(OC)c1OC (stereo not drawn) | -7% | 20% | 4% | -6% | -2% | 10%
COc1cccc(/C=C2\CCCCC2=O)c1 | -5% | -22% | 16% | -3% | 6% | -1%
Cc1ccc(C(=O)Nc2cccc(NC(=O)c3ccc(C)cc3)n2)cc1 | 5% | 21%[57.1 µM] | 2% | . | -3% | 6%
CCOC(=O)c1c(C)nc2ccccc2c1-c1ccccc1 | 0% | -23% | 1% | 79µM* | -6% | -18%
NC(N)=NCC1COc2ccccc2O1 (stereo not drawn) | 15% | . | . | 13% | . | .
COc1ccc(CCNC(=O)COc2ccc([N+](=O)[O-])cc2)cc1 | 28µM* | 19%[57.1 µM] | -6% | 13% | 19µM* | 1%
Cc1ccc(S(=O)(=O)N(C(=O)c2ccncc2)c2ccc(OC(=O)c3ccncc3)c3ccccc23)c(C)c1 | -9% | -6%[57.1 µM] | 13% | 45µM* | 13µM* | 9%[57.1 µM]
CCCCOc1ccc(Cc2c(COCC)[nH]c(=S)[nH]c2=O)cc1 | 7% | 11%[57.1 µM] | 7% | 5% | -29% | -14%[57.1 µM]
CCc1c(C)sc(NC(=O)c2cc(-c3ccco3)on2)c1C#N | ? | -10%[11.4 µM] | 14% | ? | 27µM* | 8%[11.4 µM]
COc1ccc(/C=N/Nc2cc(C)nc3ccc(OC)cc23)c(OC)c1 | 0% | 1%[57.1 µM] | 0% | 50µM* | -5% | 5%[57.1 µM]
COc1cccc(/C=N\NC(=O)c2sc(N)nc2C)c1OC | -7% | -5% | 8% | -2% | 27µM* | 6%[57.1 µM]
CCOc1cc2c(cc1O)CCC1C2CCC2(C)C(O)CCC12 (stereo not drawn) | 14% | -15% | 9% | . | -3% | -8%
Cc1n[nH]c(C)c1S(=O)(=O)N1CCN(S(=O)(=O)c2ccccc2C#N)CC1 | 8% | 21% | 2% | . | 2% | 1%
CCOC(=O)C1C(=O)NC(SCC(N)=O)=C(C#N)C1c1ccccc1OCC (stereo not drawn) | -15% | -18% | 4% | 16µM* | -24% | -4%
CSCCC(NC(=O)/C(=C/c1ccc(F)cc1)NC(C)=O)C(=O)O (stereo not drawn) | -8% | 24%[57.1 µM] | 5% | 3% | -10% | -5%
NC(=O)CSc1nnc(-c2ccc(S(=O)(=O)N3CCCC3)cc2)n1Cc1ccco1 | 31% | -6% | 3% | ? | -2% | 3%
Cc1sc2nc(CC(=O)NN)[nH]c(=O)c2c1C | -6% | 12% | 3% | ? | 17µM* | -3%
CCN(C(=O)CSc1nc2ccccc2nc1Cc1cccc(OC)c1)c1cccc(C)c1 | 15% | 16%[57.1 µM] | 15% | . | . | 4%[57.1 µM]
CCOC(=O)N1CCc2c(sc(NC(C)=O)c2C(N)=O)C1 | 0% | 1% | 11% | . | -12% | 8%
Clc1cccc(C(c2ccc3nc[nH]c3c2)n2ccnc2)c1 (stereo not drawn) | ? | . | . | 7% | . | .
Cc1nc2ccc(C(=O)Nc3ccc4c(c3)OCC(=O)N4)cn2c1N(C)C(=O)CCc1ccccc1 | . | . | . | . | -4% | .
CC1CCN(CC2CCN(C(=O)NCc3ccc(F)cc3)CC2)CC1 | 12% | 7%[57.1 µM] | -10% | . | . | -1%[57.1 µM]
SMILES | VDR inh | rTrxR1 inhibitor | IDH1 R132H inh | Sfp inh | PLK1 PBD block | TrxR1 substrate
O=C(NC(=S)Nc1ccccc1[N+](=O)[O-])c1ccco1 | 2% | -19% | 0% | 56µM* | ? | 2%
CC1(c2ccccc2)CC(C)(C)N2C(=O)/C(=C3\SC(=S)NC3=O)c3cccc1c32 (stereo not drawn) | -1% | -5% | 2% | -7% | 24µM* | 2%
O=C(COc1ccccc1)Nc1nc(-c2cccnc2)cs1 | 8% | 7% | 1% | . | -18% | 0%
O=C(OCC(=O)N1N=C(c2ccc(Cl)cc2)CC1c1ccco1)c1ccco1 (stereo not drawn) | -12% | -5% | 0% | -1% | 2% | 0%
CC1CCCCN1C(=O)Cn1cnc2cc([N+](=O)[O-])ccc2c1=O (stereo not drawn) | ? | 14%[57.1 µM] | -3% | -1% | 9.5µM* | 5%[57.1 µM]
CCC(C)NC(=O)c1ccc2nc(Cc3ccccc3)oc2c1 (stereo not drawn) | 10% | 14%[57.1 µM] | -3% | . | . | 3%[57.1 µM]
Cc1cc(C(c2ccc(C)o2)c2ccc(C)o2)c(O)c([N+](=O)[O-])c1 | -8% | -19%[57.1 µM] | 1% | 50µM* | -16% | 12%[57.1 µM]
O=C(CSc1nnnn1-c1ccc(O)cc1)Nc1ccc(N2CCOCC2)c(Cl)c1 | -11% | 7% | 2% | -22% | 0% | -2%
CCc1ccccc1NC(=O)c1cccc(NC(=O)/C=C/c2ccco2)c1 | -18% | ? | 5% | 20µM* | -4% | -12%
C=CCN1c2ccccc2[C@]23C[C@@H](C(=O)OC)N(S(=O)(=O)c4ccc(Br)cc4)C2=NC(C(=O)OC)=C(C(=O)OC)[C@H]13 | . | . | . | -1% | . | .
O=C(CC(=O)Nc1ccc(Cl)cc1Cl)Nc1ccc(Cl)cc1Cl | -2% | 23% | 0% | 5% | 30µM* | 1%
COC(CNC(=O)c1cccnc1)OC | 1% | 4%[57.1 µM] | 14% | 3% | -1% | 4%
COc1cccc(CN2CCN(Cc3cccc4nonc34)CC2CCO)c1 (stereo not drawn) | -28% | 15%[11.4 µM] | 20% | 31% | 17µM* | 9%[57.1 µM]
N=C1S/C(=C\c2ccc(-c3cccc(Cl)c3)o2)C(=O)N1c1nccs1 | -4% | -17% | 3% | 35µM* | ? | -12%
COc1c([N+](=O)[O-])c(=O)n(-c2ccccc2)c2ccccc12 | -12% | 6% | 5% | 18µM* | -6% | -2%
CC(C)(C)c1ccc(O)c(O)c1 | 13% | 22µM* | 0% | . | -8% | 12%
Cc1cc(=O)n2[nH]c(C)c(-c3ccccc3)c2n1 | -4% | 21% | 6% | 9% | -3% | 13%
O=C(CSc1nc2ccc(Cl)cc2[nH]1)c1ccc2c(c1)OCO2 | -9% | 4%[57.1 µM] | 5% | 79µM* | -3% | -1%[57.1 µM]
Cc1ccc(CN(C)C(=O)c2cccc(S(=O)(=O)N3CCCC3)c2)o1 | -20% | 40µM* | -4% | . | -15% | 15%
Cc1cc(N/N=C/c2cccc(Br)c2)nc2ccccc12 | 0% | 5% | 1% | 20µM* | 0% | -1%
